# Records with an inconclusive call do not appear. Entries that show only a call come without a potency. Active and inactive are the calls of the source. Unless noted, calls follow the shape of the dose curve; as a rule, active = well fitted curve in the direction sought with a large enough effect in the repeat runs; inconclusive = weak or mixed curves; inactive = no such curve, though single readings can be large; an effect the other way counts as inactive or inconclusive.
# Assays:
# [1] = qHTS assay for small molecule agonists of the p53 signaling pathway (AID 651631; calls by dose curve; also: nearly all actives have a fitted effect of over 15% in size)
# In short: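 Quantitative high-throughput format: 4,000 p53RE-bla HCT-116 cells/well, 5 h pre-incubation, 16 h compound exposure at 37 °C, 2 h room-temperature substrate step, fluorescence intensity measured.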
# [2] = qHTS assay for small molecules that induce genotoxicity in human embryonic kidney cells expressing luciferase-tagged ATAD5 (AID 651632); also: nearly all actives have a fitted effect of over 15% in size
# In short: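 Increased luciferase signal from ATAD5-tagged reporter cells indicates DNA-damage-driven ATAD5 induction. HEK293T cells are treated for 16 hr at 37C before detection with Amplite.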
# [3] = qHTS assay for small molecule agonists of the p53 signaling pathway - cell viability (AID 651633; calls by dose curve;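 also: p53RE-bla HCT reporter cells with a stable beta-lactamase p53 reporter; series mostly up to about 83 µM; nearly all actives have a fitted effect of over 30% in size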)
# In short: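 p53RE-bla cells, seeded at 4,000 per well and rested 5 h at 37 C/5% CO2, received compounds in DMSO for 16 h at 37 C. CellTiter-Glo was then added, and luminescence was read after 30 min at room temperature to gauge cytotoxicity.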
# [4] = qHTS assay for small molecules that induce genotoxicity in human embryonic kidney cells expressing luciferase-tagged ATAD5 - cell viability (AID 651634; calls by dose curve; also: nearly all actives have a fitted effect of over 25% in size)
# In short: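 Cytotoxicity counterscreen in HEK293T cells bearing an ATAD5-luciferase reporter: live-cell protease activity measured by CellTiter-Fluor fluorescence after 15.5 hr compound exposure.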
# [5] = qHTS assay for small molecule disruptors of the mitochondrial membrane potential - cell viability (AID 720634; calls by dose curve;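 also: human HepG2 liver cancer cells; series mostly up to about 83 µM; nearly all actives have a fitted effect of over 20% in size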)
# In short: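 After overnight attachment at 37 C, HepG2 cells received compound or DMSO vehicle for 1 hr. Viability is then taken from ATP-driven luminescence following a 30 min room-temperature CellTiter-Glo step.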
# [6] = qHTS assay to test for compound auto fluorescence at 590 nm (red) in HepG2 cells (AID 720674)
# In short: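 Intrinsic compound fluorescence in the red window (Ex/Em 540/590 nm) is measured in attached HepG2 cells exposed for 1 hr, DMSO vehicle as baseline, benchmarked to Rose Bengal sodium.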
# [7] = qHTS assay to test for compound auto fluorescence at 535 nm (green) in HepG2 cells (AID 720675)
# [8] = qHTS assay to test for compound auto fluorescence at 460 nm (blue) in HEK293 cells (AID 720678)
# In short: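 Measured: blue fluorescence (Ex 405/Em 460 nm) of compound-treated HEK293 cells, incubated overnight at 37C with 5% CO2 and scaled to triamterene equivalents.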
# [9] = qHTS assay to test for compound auto fluorescence at 590 nm (red) in HEK293 cells (AID 720679)
# In short: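 Using HEK293 cells at 2,000 per well, the screen added 23 nL of each compound after cell attachment and incubated overnight (37C, 5% CO2). The plate reader then captured red-label fluorescence, Ex/Em 540/590nm.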
# [10] = qHTS assay to test for compound auto fluorescence at 535 nm (green) in HEK293 cells (AID 720680)
# [11] = qHTS assay to test for compound auto fluorescence at 460 nm (blue) in HEK293 cell free culture (AID 720681)
# In short: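 Test compounds were pinned into cell-free culture medium (DMEM with 10% FBS) and fluorescence was read directly at Ex/Em 405/460 nm. Signals were expressed as fluorescence equivalents of triamterene, with DMSO vehicle as control.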
# [12] = qHTS assay to test for compound auto fluorescence at 535 nm (green) in HEK293 cell free culture (AID 720682)
# In short: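 Measurement is a direct plate read of green fluorescence (485 nm in, 535 nm out) after compound addition to serum-supplemented DMEM lacking cells, with fluorescein used to express intensities.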
# [13] = qHTS assay to test for compound auto fluorescence at 590 nm (red) in HEK293 cell free culture (AID 720683)
# In short: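 Tox21 10K library compounds were pinned into cell-free DMEM with 10% FBS and fluorescence was read at excitation 540 nm. Activity is expressed as Rose Bengal sodium equivalency.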
# [14] = qHTS assay to test for compound auto fluorescence at 590 nm (red) in HepG2 cell free culture (AID 720684)
# In short: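 Measured in medium alone (MEM containing 10% FBS) following pintool addition of compound; emission at 590 nm with 540 nm excitation, referenced to Rose Bengal sodium.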
# [15] = qHTS assay to test for compound auto fluorescence at 460 nm (blue) in HepG2 cell free culture (AID 720685)
# In short: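 Compound (23 nL) or DMSO pinned into cell-free MEM with 10% FBS; blue fluorescence read at 405/460 nm excitation/emission, expressed as auto-fluorescence equivalency to triamterene.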
# [16] = qHTS assay to test for compound auto fluorescence at 535 nm (green) in HepG2 cell free culture (AID 720686)
# [17] = qHTS assay to test for compound auto fluorescence at 460 nm (blue) in HepG2 cells (AID 720687)
# In short: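 Cells (2,000/well in MEM with 10% FBS) attached overnight at 37 C, then were exposed to compound or DMSO for 1 hr at 37 C, 5% CO2. Fluorescence read at Ex/Em 405/460 nm, expressed as triamterene-equivalent signal.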
# [18] = qHTS assay to identify small molecule antagonists of the glucocorticoid receptor (GR) signaling pathway - cell viability counter screen (AID 720693); also: nearly all actives have a fitted effect of over 55% in size
# [19] = qHTS assay for identifying genotoxic compounds that show differential cytotoxicity against isogenic chicken DT40 cell lines with known DNA damage response pathways - wild type cell line (AID 743012); also: nearly all actives have a fitted effect of over 60% in size; also: potency is read from the fitted curve at half-maximal effect
# In short: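 Cells (DT40 wild type, 300/well) are treated with DMSO-dissolved compounds after a ~0.5 h pre-incubation and kept 40 h at 37 C/5% CO2. Viability is then measured by CellTiter-Glo luminescence following 30 min at room temperature.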
# [20] = qHTS assay for identifying genotoxic compounds that show differential cytotoxicity against isogenic chicken DT40 cell lines with known DNA damage response pathways - Rev3 mutant cell line (AID 743014); also: nearly all actives have a fitted effect of over 55% in size; also: potency is read from the fitted curve at half-maximal effect
# [21] = qHTS assay for identifying genotoxic compounds that show differential cytotoxicity against isogenic chicken DT40 cell lines with known DNA damage response pathways - Rad54/Ku70 mutant cell line (AID 743015); also: nearly all actives have a fitted effect of over 60% in size; also: potency is read from the fitted curve at half-maximal effect
# [22] = qHTS assay to identify small molecule antagonists of the androgen receptor (AR) signaling pathway - cell viability counter screen (AID 743033; also: nearly all actives have a fitted effect of over 45% in size)
# [23] = qHTS assay to identify small molecule antagonists of the thyroid receptor (TR) signaling pathway - cell viability counter screen (AID 743064); also: potency is read from the fitted curve at half-maximal effect; nearly all actives have a fitted effect of over 50% in size
# In short: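 Compounds were tested on GH3.TRE-Luc cells in the presence of T3 at 1 nM final. Following 23.5 h at 37 °C, cell viability was quantified by CellTiter-Fluor.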
# [24] = qHTS assay to identify small molecule antagonists of the thyroid receptor (TR) signaling pathway (AID 743065); also: potency is read from the fitted curve at half-maximal effect; nearly all actives have a fitted effect of over 55% in size
# In short: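 GH3.TRE-Luc rat pituitary cells carrying two TR response elements driving luciferase were plated for 4 h, given compound plus 1 nM T3 (final), and incubated 23.5 h at 37 C. ONE-Glo luminescence measured reporter inhibition; CellTiter-Fluor fluorescence tracked cytotoxicity.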
# [25] = tested on: thyroid hormone receptor (rat, GH3 cells); experiment: qHTS assay to identify small molecule agonists of the thyroid receptor (TR) signaling pathway (AID 743066; calls by dose curve)
# [26] = target: Estrogen receptor (Homo sapiens) (UniProt P03372); experiment: qHTS assay to identify small molecule antagonists of the estrogen receptor alpha (ER-alpha) signaling pathway (AID 743069; active = well fitted curve in the direction sought with a large enough effect in the signal ratio in the repeat runs, not every such curve was filed as active; the % refers to the signal ratio)
# In short: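 Estradiol-stimulated ER-alpha-UAS-bla HEK293 cells, 18 hr compound exposure at 37C. LiveBLAzer B/G substrate, 2 hr RT, fluorescence read.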
# [27] = qHTS assay to identify small molecule antagonists of the estrogen receptor alpha (ER-alpha) signaling pathway - cell viability counter screen (AID 743074; calls by dose curve;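 also: HEK293 cells carrying ER-alpha-UAS-bla reporter stimulated with 17beta-estradiol; nearly all actives have a fitted effect of over 45% in size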)
# [28] = target: Estrogen receptor (Homo sapiens) (UniProt P03372); experiment: qHTS assay to identify small molecule agonists of the estrogen receptor alpha (ER-alpha) signaling pathway (AID 743075; calls by dose curve;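 also: HEK293 GripTite cells with ER-alpha and UAS-driven beta-lactamase reporter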)
# [29] = target: Estrogen receptor (Homo sapiens) (UniProt P03372); experiment: qHTS assay to identify small molecule agonists of the estrogen receptor alpha (ER-alpha) signaling pathway using the BG1 cell line (AID 743079); also: nearly all actives have a fitted effect of over 20% in size
# [30] = qHTS assay to identify small molecule antagonists of the estrogen receptor alpha (ER-alpha) signaling pathway using the BG1 cell line (AID 743080; calls by dose curve;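 also: BG1 cells stimulated with 17beta-estradiol alongside compound; series mostly up to about 70 µM; nearly all actives have a fitted effect of over 25% in size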)
# In short: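 Quantitative HTS on the Tox21 10K library: BG1 cells with endogenous ER-alpha and ERE-luciferase reporter, 17beta-estradiol stimulation, 21.5 h compound exposure, luminescence endpoint with parallel fluorescence cytotoxicity counter-read.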
# [31] = qHTS assay to identify small molecule antagonists of the estrogen receptor alpha (ER-alpha) signaling pathway using the BG1 cell line - cell viability counter screen (AID 743081);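 also: compound given together with 17beta-estradiol as the ER stimulus; nearly all actives have a fitted effect of over 45% in size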; also: potency is read from the fitted curve at half-maximal effect
# Aromatase (Homo sapiens) = Aromatase (Homo sapiens) (UniProt P11511); experiment: qHTS assay to identify aromatase inhibitors (AID 743083); also: series mostly up to about 70 µM; nearly all actives have a fitted effect of over 55% in size
# [32] = qHTS assay to identify aromatase inhibitors - cell viability counter screen (AID 743084)
# [33] = qHTS assay to identify small molecule that activate the aryl hydrocarbon receptor (AhR) signaling pathway - cell viability counter screen (AID 743086);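 also: HepG2 liver cells carrying the AhR DRE luciferase reporter; series mostly up to about 70 µM; nearly all actives have a fitted effect of over 45% in size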
# In short: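 HepG2-AhR-luc (HG2L7.5c1) cells, 4000/well, were preincubated 5 h at 37C, exposed to compound in qHTS format for 24 hr at 37C, then given CellTiter-Fluor for 30 min; viability was read as fluorescence in the reporter wells.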
# [34] = qHTS assay for small molecule disruptors of the mitochondrial membrane potential (AID 720635)
# In short: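 HepG2 cells (2,000/well) attached overnight at 37C, then took compound for 1 hr at 37C, 5% CO2. Mito-MPS dye was added for 30 min; fluorescence was read at 490/535 nm (monomers) and 540/590 nm (aggregates).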
# [35] = target: Glucocorticoid receptor (Homo sapiens) (UniProt P04150); experiment: qHTS assay to identify small molecule agonists of the glucocorticoid receptor (GR) signaling pathway (AID 720691; active = well fitted activation curve with a large enough effect in the signal ratio in the repeat runs, not every such curve was filed as active; the % refers to the signal ratio)
# In short: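 Agonist mode in a HeLa line carrying a GRE-controlled beta-lactamase reporter. Compounds act for 18 h at 37 C before a 2 h room-temperature FRET substrate step and fluorescence reading.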
# [36] = target: Androgen receptor (Homo sapiens) (UniProt P10275); experiment: qHTS assay to identify small molecule antagonists of the androgen receptor (AR) signaling pathway (AID 743035; active = well fitted inhibition curve with a large enough effect in the signal ratio in the repeat runs, not every such curve was filed as active; the % refers to the signal ratio)
# In short: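 Antagonism is scored as loss of R1881-driven beta-lactamase reporter expression in HEK293 cells carrying the reporter under a UAS element, after 16 h co-treatment at 37C and a 2 h room-temperature FRET substrate read.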
# [37] = target: Androgen receptor (Homo sapiens) (UniProt P10275); experiment: qHTS assay to identify small molecule agonists of the androgen receptor (AR) signaling pathway using the MDA cell line (AID 743040; also: nearly all actives have a fitted effect of over 20% in size)
# In short: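 Luminescence from ONE-Glo, read after 30 min at room temperature, reflects MMTV-driven luciferase in MDA-kb2 cells (AR- and GR-responsive). Treatment lasted 16 h at 37C, 0% CO2.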
# [38] = qHTS assay to identify small molecule antagonists of the androgen receptor (AR) signaling pathway using the MDA cell line - cell viability counter screen (AID 743041; also: nearly all actives have a fitted effect of over 45% in size)
# In short: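 Viability counter screen run alongside the AR antagonist reporter: cells seeded 5 h before compound, R1881 added, 16 h incubation at 37C without CO2, fluorescent CellTiter-Fluor signal quantified.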
# [39] = target: Androgen receptor (Homo sapiens) (UniProt P10275); experiment: qHTS assay to identify small molecule antagonists of the androgen receptor (AR) signaling pathway using the MDA cell line (AID 743042; also: nearly all actives have a fitted effect of over 55% in size)
# In short: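 MDA-kb2 cells (human breast carcinoma, stably carrying an MMTV-luciferase reporter responsive to AR and GR) were plated at 3,000 cells/well and preincubated 5 hr at 37C, then given compound plus R1881 agonist for 16 h. ONE-Glo luminescence was read.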
# [40] = target: Peroxisome proliferator-activated receptor gamma (Homo sapiens) (UniProt P37231); experiment: qHTS assay to identify small molecule agonists of the peroxisome proliferator-activated receptor gamma (PPARg) signaling pathway (AID 743094; active = well fitted activation curve with a large enough effect in the signal ratio in the repeat runs, not every such curve was filed as active; the % refers to the signal ratio)
# In short: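 Quantitative HTS agonist mode: stable HEK293H line with UAS-beta-lactamase reporter under PPARg control, 17 h compound exposure at 37C, fluorescence after 1 h FRET substrate loading at room temperature.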
# Estrogen receptor (Homo sapiens), sequence (P03372 whole entry, looked up): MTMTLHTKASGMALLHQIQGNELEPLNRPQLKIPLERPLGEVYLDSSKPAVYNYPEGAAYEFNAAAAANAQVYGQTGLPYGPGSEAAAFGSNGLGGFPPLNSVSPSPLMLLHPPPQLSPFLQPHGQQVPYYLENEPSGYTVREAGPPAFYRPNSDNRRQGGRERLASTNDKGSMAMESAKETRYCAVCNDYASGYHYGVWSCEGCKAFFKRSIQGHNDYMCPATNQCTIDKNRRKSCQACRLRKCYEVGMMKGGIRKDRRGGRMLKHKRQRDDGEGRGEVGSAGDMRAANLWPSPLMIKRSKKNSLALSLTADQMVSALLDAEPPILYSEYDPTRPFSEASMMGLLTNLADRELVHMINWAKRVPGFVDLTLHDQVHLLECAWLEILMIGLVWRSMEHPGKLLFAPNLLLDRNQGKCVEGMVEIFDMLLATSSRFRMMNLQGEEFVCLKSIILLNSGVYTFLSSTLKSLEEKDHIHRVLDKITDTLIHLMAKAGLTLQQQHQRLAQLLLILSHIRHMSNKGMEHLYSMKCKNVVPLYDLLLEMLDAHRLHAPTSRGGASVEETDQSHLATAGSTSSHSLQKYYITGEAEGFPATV
# Androgen receptor (Homo sapiens), sequence (P10275 whole entry, looked up): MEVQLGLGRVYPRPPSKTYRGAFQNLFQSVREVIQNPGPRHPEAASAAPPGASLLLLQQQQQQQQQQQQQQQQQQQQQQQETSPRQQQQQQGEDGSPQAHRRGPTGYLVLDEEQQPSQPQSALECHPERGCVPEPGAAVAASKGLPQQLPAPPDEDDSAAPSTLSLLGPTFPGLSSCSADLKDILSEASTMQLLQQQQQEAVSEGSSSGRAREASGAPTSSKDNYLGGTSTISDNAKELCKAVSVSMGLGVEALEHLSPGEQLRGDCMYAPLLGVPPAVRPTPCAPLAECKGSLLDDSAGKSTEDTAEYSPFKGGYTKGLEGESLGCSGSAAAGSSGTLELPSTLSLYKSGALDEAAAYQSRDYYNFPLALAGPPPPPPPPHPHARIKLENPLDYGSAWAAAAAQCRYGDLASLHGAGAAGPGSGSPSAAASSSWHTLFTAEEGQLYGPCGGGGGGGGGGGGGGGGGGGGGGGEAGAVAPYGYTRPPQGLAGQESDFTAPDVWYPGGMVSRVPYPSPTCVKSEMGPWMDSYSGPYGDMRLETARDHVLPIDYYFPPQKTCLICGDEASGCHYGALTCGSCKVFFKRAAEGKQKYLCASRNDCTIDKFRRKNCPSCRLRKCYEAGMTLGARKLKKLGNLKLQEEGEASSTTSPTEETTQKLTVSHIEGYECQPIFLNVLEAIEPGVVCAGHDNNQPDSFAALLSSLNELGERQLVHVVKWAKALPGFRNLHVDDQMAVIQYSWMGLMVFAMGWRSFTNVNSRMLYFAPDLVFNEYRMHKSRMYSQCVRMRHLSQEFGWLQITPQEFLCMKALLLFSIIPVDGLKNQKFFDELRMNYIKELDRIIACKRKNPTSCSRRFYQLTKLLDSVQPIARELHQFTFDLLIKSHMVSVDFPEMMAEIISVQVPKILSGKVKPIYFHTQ
# Aromatase (Homo sapiens), sequence (P11511 whole entry, looked up): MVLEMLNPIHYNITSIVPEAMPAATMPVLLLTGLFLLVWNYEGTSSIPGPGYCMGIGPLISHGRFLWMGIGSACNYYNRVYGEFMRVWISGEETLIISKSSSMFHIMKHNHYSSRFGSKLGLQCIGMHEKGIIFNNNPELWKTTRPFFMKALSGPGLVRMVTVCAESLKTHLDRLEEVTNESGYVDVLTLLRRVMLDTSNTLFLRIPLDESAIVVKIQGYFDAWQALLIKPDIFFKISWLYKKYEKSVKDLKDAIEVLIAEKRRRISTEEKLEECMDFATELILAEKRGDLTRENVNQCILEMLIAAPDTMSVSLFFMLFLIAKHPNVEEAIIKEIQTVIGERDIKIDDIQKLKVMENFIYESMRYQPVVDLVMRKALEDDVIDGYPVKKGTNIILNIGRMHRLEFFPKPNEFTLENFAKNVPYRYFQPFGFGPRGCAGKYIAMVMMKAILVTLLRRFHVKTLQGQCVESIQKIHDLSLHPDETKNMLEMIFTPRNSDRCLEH
# Glucocorticoid receptor (Homo sapiens), sequence (P04150 whole entry, looked up): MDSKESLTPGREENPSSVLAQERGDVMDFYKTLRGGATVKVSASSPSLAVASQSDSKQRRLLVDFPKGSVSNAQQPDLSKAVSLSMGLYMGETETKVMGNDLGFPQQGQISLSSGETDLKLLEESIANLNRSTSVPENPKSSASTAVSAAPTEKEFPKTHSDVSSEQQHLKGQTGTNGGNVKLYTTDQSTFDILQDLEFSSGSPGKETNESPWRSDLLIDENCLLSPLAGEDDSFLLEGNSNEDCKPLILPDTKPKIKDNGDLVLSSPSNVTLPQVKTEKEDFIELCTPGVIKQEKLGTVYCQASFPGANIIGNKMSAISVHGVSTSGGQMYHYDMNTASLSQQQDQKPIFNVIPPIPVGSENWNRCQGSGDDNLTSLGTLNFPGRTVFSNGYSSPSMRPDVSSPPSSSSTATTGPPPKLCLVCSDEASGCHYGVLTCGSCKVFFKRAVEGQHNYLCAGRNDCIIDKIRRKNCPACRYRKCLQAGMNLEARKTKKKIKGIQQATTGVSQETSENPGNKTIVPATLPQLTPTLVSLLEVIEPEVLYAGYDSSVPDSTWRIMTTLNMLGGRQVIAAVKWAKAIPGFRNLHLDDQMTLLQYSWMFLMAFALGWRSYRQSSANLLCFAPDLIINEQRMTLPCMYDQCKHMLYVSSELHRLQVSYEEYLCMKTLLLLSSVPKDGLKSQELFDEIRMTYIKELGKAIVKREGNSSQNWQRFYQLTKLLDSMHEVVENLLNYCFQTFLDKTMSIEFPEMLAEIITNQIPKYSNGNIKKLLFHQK
# Peroxisome proliferator-activated receptor gamma (Homo sapiens), sequence (P37231 whole entry, looked up): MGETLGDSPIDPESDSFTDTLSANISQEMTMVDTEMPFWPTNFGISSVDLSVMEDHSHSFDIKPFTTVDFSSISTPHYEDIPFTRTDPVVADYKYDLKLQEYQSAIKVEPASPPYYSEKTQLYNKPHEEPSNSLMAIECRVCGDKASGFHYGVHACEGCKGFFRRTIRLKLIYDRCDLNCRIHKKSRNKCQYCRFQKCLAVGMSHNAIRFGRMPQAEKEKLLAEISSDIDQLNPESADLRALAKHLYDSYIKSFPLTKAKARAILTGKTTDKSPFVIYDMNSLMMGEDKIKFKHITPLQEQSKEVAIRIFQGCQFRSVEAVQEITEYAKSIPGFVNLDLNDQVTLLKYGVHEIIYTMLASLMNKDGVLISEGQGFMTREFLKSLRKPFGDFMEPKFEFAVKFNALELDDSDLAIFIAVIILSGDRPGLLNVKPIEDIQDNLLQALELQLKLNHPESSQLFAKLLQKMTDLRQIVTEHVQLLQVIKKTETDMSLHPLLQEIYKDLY
structure (smiles),measurement,setting,value
COc1cc(C[C@H](C)N)c(OC)cc1Br,Potency,[1],inactive
same,outcome,[2],inactive
same,Potency,[3],inactive
same,Potency,[4],inactive
same,outcome,[5],inactive
same,outcome,[6],inactive
same,outcome,[7],inactive
same,outcome,[8],inactive
same,outcome,[9],inactive
same,outcome,[10],inactive
same,outcome,[11],inactive
same,outcome,[12],inactive
same,outcome,[13],inactive
same,outcome,[14],inactive
same,outcome,[15],inactive
same,outcome,[16],inactive
same,outcome,[17],inactive
same,Potency,[18],inactive
same,Potency,[19],70.4 µM (active)
same,Potency,[20],62.7 µM (active)
same,Potency,[21],70.4 µM (active)
same,Potency,[22],inactive
same,Potency,[23],70.4 µM (active)
same,Potency,[24],31.4 µM (active)
same,outcome,[25],inactive
same,outcome,[26],inactive
same,Potency,[27],inactive
same,Potency,[28],inactive
same,Potency,[29],inactive
same,outcome,[30],inactive
same,Potency,[31],15.8 µM (active)
same,Potency,Aromatase (Homo sapiens),inactive
same,outcome,[32],inactive
same,Potency,[33],inactive
CNC(C)[C@@H]1CC[C@@H](N)[C@@H](O[C@H]2[C@H](O)[C@@H](O[C@H]3OC[C@](C)(O)[C@H](NC)[C@H]3O)[C@H](N)C[C@@H]2N)O1 (stereo not given in full),Potency,[1],inactive
same,outcome,[2],inactive
same,Potency,[3],inactive
same,Potency,[4],inactive
same,outcome,[5],inactive
same,Potency,[34],inactive
same,outcome,[35],inactive
same,Potency,[18],inactive
same,Potency,[19],inactive
same,Potency,[20],inactive
same,Potency,[21],inactive
same,Potency,[22],inactive
same,Potency,[36],inactive
same,outcome,[37],inactive
same,outcome,[38],inactive
same,outcome,[39],inactive
same,outcome,[26],inactive
same,Potency,[27],inactive
same,Potency,[28],inactive
same,Potency,[29],inactive
same,outcome,[30],inactive
same,Potency,[31],inactive
same,Potency,Aromatase (Homo sapiens),inactive
same,outcome,[32],inactive
same,Potency,[33],inactive
same,outcome,[40],inactive

# From PubChem BioAssay (Tox21)
